# Experimental data as given in paper PMC8384837, “Expanding the binding specificity for RNA recognition by a PUF domain”.
# How the values were obtained:
# Assay in all cases: yeast three-hybrid, YBZ-1, SC-Leu-His + 0.5 mM 3-AT, 4 days
# Settings in all cases: tags: N-Gal4 AD-HA kept; label: inside an RPR1-promoter hybrid RNA with tandem MS2 sites; ssRNA
# [1] = biological target: PUM1 PUF domain R8-KYC (Homo sapiens, UniProt Q14671 828-1176, N1122K;Q1126C)
# Method in brief: (§1)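 Pumilio-1 PUF domain libraries, randomized at the three base-contacting residues of each repeat, were co-expressed with matching RNA elements from a centromeric plasmid in strain YBZ-1, which carries a LexA–MS2 coat fusion and a HIS3 reporter. Transformants grew for four days on SC-Leu (input) or on SC-Leu-His + 0.5 mM 3-AT (selection), and the repeat regions were PCR-amplified and Illumina-sequenced. The interaction score is the log change in variant frequency from input to selection. That logarithm is base 2, with a pseudocount of 1 where a variant was absent.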
# [2] = biological target: PUM1 PUF domain R5-QKN (Homo sapiens, UniProt Q14671 828-1176, C1007Q;R1008K;Q1011N)
# Method in brief: as §1
# [3] = biological target: PUM1 PUF domain R5-RFA (Homo sapiens, UniProt Q14671 828-1176, C1007R;R1008F;Q1011A)
# Method in brief: as §1
# [4] = biological target: PUM1 PUF domain R5-RFG (Homo sapiens, UniProt Q14671 828-1176, C1007R;R1008F;Q1011G)
# Method in brief: as §1
# [5] = biological target: PUM1 PUF domain R4-DYV (Homo sapiens, UniProt Q14671 828-1176, N971D;H972Y;Q975V)
# Method in brief: as §1
# [6] = biological target: PUM1 PUF domain R4-PFD (Homo sapiens, UniProt Q14671 828-1176, N971P;H972F;Q975D)
# Method in brief: as §1
# [7] = biological target: PUM1 PUF domain R3-ARG (Homo sapiens, UniProt Q14671 828-1176, C935A;Q939G)
# Method in brief: as §1
# [8] = biological target: PUM1 PUF domain R8-PWS (Homo sapiens, UniProt Q14671 828-1176, N1122P;Y1123W;Q1126S)
# Method in brief: as §1
# [9] = biological target: PUM1 PUF domain R8-KYQ (Homo sapiens, UniProt Q14671 828-1176, N1122K)
# Method in brief: as §1
# [10] = biological target: PUM1 PUF domain R3-KHV (Homo sapiens, UniProt Q14671 828-1176, C935K;R936H;Q939V)
# Method in brief: as §1
# Chain of PUM1 PUF domain R4-PFD (Q14671 828-1176 N971P/H972F/Q975D): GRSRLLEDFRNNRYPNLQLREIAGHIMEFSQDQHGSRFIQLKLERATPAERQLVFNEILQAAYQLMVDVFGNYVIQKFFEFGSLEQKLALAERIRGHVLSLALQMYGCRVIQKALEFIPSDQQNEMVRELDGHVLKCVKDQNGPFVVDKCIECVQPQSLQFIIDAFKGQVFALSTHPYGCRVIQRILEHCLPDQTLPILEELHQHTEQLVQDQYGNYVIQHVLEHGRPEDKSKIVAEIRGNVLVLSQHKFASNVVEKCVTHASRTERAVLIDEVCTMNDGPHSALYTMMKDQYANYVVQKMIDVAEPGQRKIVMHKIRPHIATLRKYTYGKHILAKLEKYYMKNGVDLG
# Chain of PUM1 PUF domain R5-RFA (Q14671 828-1176 C1007R/R1008F/Q1011A): as the sequence (Q14671 828-1176 N971P/H972F/Q975D) above, with P144N, F145H, D148Q, C180R, R181F, Q184A counted along it
# Chain of PUM1 PUF domain R4-DYV (Q14671 828-1176 N971D/H972Y/Q975V): as the sequence (Q14671 828-1176 N971P/H972F/Q975D) above, with P144D, F145Y, D148V counted along it
# Chain of PUM1 PUF domain R5-RFG (Q14671 828-1176 C1007R/R1008F/Q1011G): as the sequence (Q14671 828-1176 N971P/H972F/Q975D) above, with P144N, F145H, D148Q, C180R, R181F, Q184G counted along it
# Chain of PUM1 PUF domain R3-ARG (Q14671 828-1176 C935A/Q939G): as the sequence (Q14671 828-1176 N971P/H972F/Q975D) above, with C108A, Q112G, P144N, F145H, D148Q counted along it
# Chain of PUM1 PUF domain R8-KYC (Q14671 828-1176 N1122K/Q1126C): as the sequence (Q14671 828-1176 N971P/H972F/Q975D) above, with P144N, F145H, D148Q, N295K, Q299C counted along it
# Chain of PUM1 PUF domain R8-KYQ (Q14671 828-1176 N1122K): as the sequence (Q14671 828-1176 N971P/H972F/Q975D) above, with P144N, F145H, D148Q, N295K counted along it
# Chain of PUM1 PUF domain R8-PWS (Q14671 828-1176 N1122P/Y1123W/Q1126S): as the sequence (Q14671 828-1176 N971P/H972F/Q975D) above, with P144N, F145H, D148Q, N295P, Y296W, Q299S counted along it
# Chain of PUM1 PUF domain R5-QKN (Q14671 828-1176 C1007Q/R1008K/Q1011N): as the sequence (Q14671 828-1176 N971P/H972F/Q975D) above, with P144N, F145H, D148Q, C180Q, R181K, Q184N counted along it
# Chain of PUM1 PUF domain R3-KHV (Q14671 828-1176 C935K/R936H/Q939V): as the sequence (Q14671 828-1176 N971P/H972F/Q975D) above, with C108K, R109H, Q112V, P144N, F145H, D148Q counted along it
sequence,measurement,setting,value
GGCUAGAACUAGUGGAUCCCCCGGCGCCCGGCGGCUCGAGCCCGGGUAAGCGUAAAUAGUCUGCAUGCCGCCGGGCGCCAUGCCUGCAGGUCGACUCUAGAAAACAUG,binding signal,[1],6.06 log2 enrichment (interaction score)
GGCUAGAACUAGUGGAUCCCCCGGCGCCCGGCGGCUCGAGCCCGGGUAAGUGUCAAUAGUCUGCAUGCCGCCGGGCGCCAUGCCUGCAGGUCGACUCUAGAAAACAUG,binding signal,[2],2.32 log2 enrichment (interaction score)
same,binding signal,[3],5.36 log2 enrichment (interaction score)
same,binding signal,[4],5.07 log2 enrichment (interaction score)
GGCUAGAACUAGUGGAUCCCCCGGCGCCCGGCGGCUCGAGCCCGGGUAAGUGUAUAUAGUCUGCAUGCCGCCGGGCGCCAUGCCUGCAGGUCGACUCUAGAAAACAUG,binding signal,[5],6.86 log2 enrichment (interaction score)
same,binding signal,[6],5.34 log2 enrichment (interaction score)
GGCUAGAACUAGUGGAUCCCCCGGCGCCCGGCGGCUCGAGCCCGGGUAAGUGUUAAUAGUCUGCAUGCCGCCGGGCGCCAUGCCUGCAGGUCGACUCUAGAAAACAUG,binding signal,[3],4.55 log2 enrichment (interaction score)
same,binding signal,[4],5.49 log2 enrichment (interaction score)
GGCUAGAACUAGUGGAUCCCCCGGCGCCCGGCGGCUCGAGCCCGGGUAAGUGUACAUAGUCUGCAUGCCGCCGGGCGCCAUGCCUGCAGGUCGACUCUAGAAAACAUG,binding signal,[5],6.74 log2 enrichment (interaction score)
same,binding signal,[6],1.86 log2 enrichment (interaction score)
GGCUAGAACUAGUGGAUCCCCCGGCGCCCGGCGGCUCGAGCCCGGGUAAGUGUGAAUAGUCUGCAUGCCGCCGGGCGCCAUGCCUGCAGGUCGACUCUAGAAAACAUG,binding signal,[4],2.66 log2 enrichment (interaction score)
GGCUAGAACUAGUGGAUCCCCCGGCGCCCGGCGGCUCGAGCCCGGGUAAGUGUAAAUAGUCUGCAUGCCGCCGGGCGCCAUGCCUGCAGGUCGACUCUAGAAAACAUG,binding signal,[7],3.94 log2 enrichment (interaction score)
same,binding signal,[5],5.94 log2 enrichment (interaction score)
same,binding signal,[3],2.39 log2 enrichment (interaction score)
same,binding signal,[1],2.79 log2 enrichment (interaction score)
same,binding signal,[6],3.55 log2 enrichment (interaction score)
same,binding signal,[8],2.42 log2 enrichment (interaction score)
same,binding signal,[9],5.9 log2 enrichment (interaction score)
same,binding signal,[4],3.09 log2 enrichment (interaction score)
GGCUAGAACUAGUGGAUCCCCCGGCGCCCGGCGGCUCGAGCCCGGGUAAGUGUAAUUAGUCUGCAUGCCGCCGGGCGCCAUGCCUGCAGGUCGACUCUAGAAAACAUG,binding signal,[10],2.96 log2 enrichment (interaction score)
same,binding signal,[7],0.5 log2 enrichment (interaction score)
